This note sets out measurements from ChEMBL document CHEMBL1157539, “Thousands of chemical starting points for antimalarial lead identification” (Nature, 2010).

Common to all, as to assay type: functional
In experiment [1] the test system is Plasmodium falciparum. The experiment can be described thus: GSK_TCMDC: Inhibition of Plasmodium falciparum 3D7 in whole red blood cells, using parasite LDH activity as an index of growth. Test compounds present at 2uM.
The subject of experiment [2] is Plasmodium falciparum. The experiment can be described thus: GSK_TCMDC: Inhibition of Plasmodium falciparum Dd2 in whole red blood cells, using parasite LDH activity as an index of growth. Test compounds present at 2uM.
The test system of a further experiment is HepG2. The experiment can be described thus: GSK_TCMDC: Percent inhibition of human HepG2 cell line. Test compounds present at 10uM.

As usually defined, the Inhibition is the drop in the measured response relative to a control, in per cent. Higher therefore signals a response far below the control.

As to `CC(C)CCCC(C)(C)NC[C@@H](O)[C@H](Cc1ccccc1)NC(=O)c1cccc(CCC2CC2)c1`, the Inhibition in the experiment on Plasmodium falciparum [1] came out at 98%; with Plasmodium falciparum [2] it was 52%; in the experiment on HepG2 it was 100%.

Consider `CCC1CN2CCc3c([nH]c4ccccc34)[C@@H]2C[C@@H]1CC1NCCc2cc(OC)c(OC)cc21.Cl` (stereo partly drawn), for which the Inhibition in the experiment on Plasmodium falciparum [1] is reported as 100%; in the experiment on Plasmodium falciparum [2], 67%; in the experiment on HepG2 it was 33%.

Take `N#Cc1ccc(N/C(=N\c2cccc(Cl)c2Cl)NC2Cc3ccccc3C2)c(O)c1`: the Inhibition with Plasmodium falciparum [1] was 94%; in the experiment on Plasmodium falciparum [2], 77%; with HepG2, 15%.

Take `Cc1cc(Cl)ccc1NC(=O)NCCCCCN1CCC(c2c[nH]c3ccccc23)CC1`: the values for the Inhibition in the experiment on Plasmodium falciparum [1], in the experiment with Plasmodium falciparum [2] and with HepG2 were 91%, 8% and 59%, respectively.

As to `O=[N+]([O-])c1ccc2ncnc(Nc3ccc(F)c(Cl)c3)c2c1`, the Inhibition with Plasmodium falciparum [1] worked out at 100%; in the experiment on Plasmodium falciparum [2], 65%; in the experiment on HepG2, 0%.

`COc1ccccc1Nc1nc(NC2CCN(C)CC2)cc(-c2cccc(C(F)(F)F)c2)n1.O=C(O)C(F)(F)F`: the Inhibition with Plasmodium falciparum [1] was 95%; in the experiment with Plasmodium falciparum [2], 71%; in the experiment on HepG2 it was 100%.

Regarding `CC(=O)c1sc2ccccc2c1O`, the figures for the Inhibition in the experiment with Plasmodium falciparum [1], with Plasmodium falciparum [2] and in the experiment on HepG2 were 91%, 0% and 14%, respectively.

`CS(=O)(=O)c1ccc(-n2nc(C(F)(F)F)cc2-c2ccc(C=NOCC(=O)O)o2)cc1`: the figures for the Inhibition in the experiment with Plasmodium falciparum [1], in the experiment with Plasmodium falciparum [2] and with HepG2 were 87%, 0% and 0%, respectively.

Regarding `COc1ccc(Nc2ncc3c(-c4cccc(NC(=O)Cc5cccnc5)c4)c[nH]c3n2)cc1OC`, the Inhibition is recorded as 98% in the experiment on Plasmodium falciparum [1], 85% in the experiment on Plasmodium falciparum [2] and 27% with HepG2.

Consider `CCC(=O)c1c(C)n(-c2ncnc3c2nc(C)n3-c2ccc(C)cc2C)c2ccccc12`, for which the Inhibition with Plasmodium falciparum [1] was found to be 96%; in the experiment with Plasmodium falciparum [2] it was 78%; with HepG2, 0%.

Regarding `COc1ccc(Nc2ccnc3cc4ccccc4cc23)cc1.Cl`, the Inhibition with Plasmodium falciparum [1] is on record as 100%; with Plasmodium falciparum [2], 73%; in the experiment on HepG2 it was 32%.
